Laboratory results as given in the supplement of paper PMC6992640.
± gives the standard deviation of the averaged measurements.

Columns and labels:
Assay in all cases: cell viability (% of vehicle); higher = less cytotoxic
Conditions in all cases: 10 µM; 72 h
HCI03 = tested on: HCI03 (cells of an ER-positive luminal breast cancer xenograft)
HCI09 = tested on: HCI09 (cells of a triple-negative luminal androgen receptor type breast cancer xenograft)
HCI11 = tested on: HCI11 (cells of an ER-positive luminal breast cancer xenograft)
HCI13 = tested on: HCI13 (cells of an ER-positive luminal breast cancer xenograft)
UCD52 = tested on: UCD52 (cells of a triple-negative basal-like breast cancer xenograft)
WHIM2 = tested on: WHIM2 (cells of a triple-negative basal-like breast cancer xenograft)
WHIM30 = tested on: WHIM30 (cells of a triple-negative basal-like breast cancer xenograft)
HCI16 = tested on: HCI16 (cells of a triple-negative basal-like breast cancer xenograft)
HCI01 = tested on: HCI01 (cells of a triple-negative basal-like breast cancer xenograft)
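Note: PDX cells carrying CMV promoter-driven luciferase, viability read as total photon flux per second by IVIS imaging following D-luciferin, vehicle control 0.1% DMSO.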

C[C@@H]1C\C=C/C=C\C=C/C=C\[C@H](O[C@@H]2O[C@H](C)[C@@H](O)[C@H](N)[C@@H]2O)C[C@@H]2O[C@](O)(C[C@@H](O)C[C@H]3O[C@@H]3/C=C\C(=O)O1)C[C@H](O)[C@H]2C(=O)O [Natamycin]
cell viability (HCI03): 137 | cell viability (HCI09): 121 ± 19 | cell viability (HCI11): 146 | cell viability (HCI13): 144.5 ± 1.4 | cell viability (UCD52): 156 ± 48 | cell viability (WHIM2): 103 ± 9.2 | cell viability (WHIM30): 199 ± 34

Nc1ccccc1NC(=O)c1ccc(CNC(=O)OCc2cccnc2)cc1 [Entinostat (MS-275,SNDX-275)]
cell viability (HCI03): 109 | cell viability (HCI09): 119 ± 130 | cell viability (HCI13): 58.7 ± 7.4 | cell viability (WHIM2): 75.7 ± 17

O=C(O)C1=CC(=NNc2ccc(S(=O)(=O)Nc3ccccn3)cc2)C=CC1=O [Sulfasalazine]
cell viability (HCI03): 124 | cell viability (HCI09): 119 ± 9.1 | cell viability (HCI11): 137 | cell viability (HCI13): 161 ± 27 | cell viability (HCI16): 180 | cell viability (UCD52): 100 ± 5 | cell viability (WHIM2): 105 ± 8.7 | cell viability (WHIM30): 181 ± 26

Cc1cnc(Nc2ccc(OCCN3CCCC3)cc2)nc1Nc1cccc(S(=O)(=O)NC(C)(C)C)c1
cell viability (HCI03): 173 | cell viability (HCI09): 133 ± 44 | cell viability (HCI11): 138 | cell viability (HCI13): 61.6 ± 12 | cell viability (HCI16): 161 | cell viability (UCD52): 196 ± 55 | cell viability (WHIM2): 43.8 ± 0.93

O=c1c(-c2ccc(O)cc2)coc2cc(O)ccc12 [Daidzein]
cell viability (HCI01): 146 ± 37 | cell viability (HCI03): 155 | cell viability (HCI11): 114 | cell viability (HCI16): 180 | cell viability (UCD52): 149 ± 13 | cell viability (WHIM2): 119 ± 7.2

CC1(C)CCC(CN2CCN(c3ccc(C(=O)NS(=O)(=O)c4ccc(NCC5CCOCC5)c([N+](=O)[O-])c4)c(Oc4cnc5[nH]ccc5c4)c3)CC2)=C(c2ccc(Cl)cc2)C1
cell viability (HCI01): 83.9 ± 55 | cell viability (HCI09): 61.5 ± 30 | cell viability (HCI11): 68.4 | cell viability (HCI13): 129 ± 10 | cell viability (HCI16): 80 | cell viability (UCD52): 101 ± 14 | cell viability (WHIM2): 151 ± 32 | cell viability (WHIM30): 99.4 ± 53

CCN(CC)CCNC(=O)c1ccc(N)cc1.Cl [Procainamide HCl]
cell viability (HCI01): 110 ± 3.9 | cell viability (HCI09): 108 ± 4.1 | cell viability (HCI11): 95.8 | cell viability (HCI13): 98 ± 2.4 | cell viability (HCI16): 116 | cell viability (UCD52): 100 ± 7.8 | cell viability (WHIM2): 110 ± 10 | cell viability (WHIM30): 197 ± 10

CNCCc1ccccn1.Cl.Cl [Betahistine 2HCl]
cell viability (HCI03): 134 | cell viability (HCI09): 103 ± 23 | cell viability (HCI11): 140 | cell viability (HCI13): 89.7 ± 17 | cell viability (UCD52): 133 ± 48 | cell viability (WHIM2): 93.5 ± 30 | cell viability (WHIM30): 186 ± 14

Nc1ccccc1NC(=O)c1ccc(CNc2nccc(-c3cccnc3)n2)cc1 [Mocetinostat (MGCD0103, MG0103)]
cell viability (HCI03): 87 | cell viability (HCI09): 78.4 ± 73 | cell viability (HCI11): 5.73 | cell viability (HCI13): 150 ± 160 | cell viability (WHIM2): 109 ± 13

CCn1cc(C(=O)O)c(=O)c2cnc(N3CCCC3)nc21 [Piromidic Acid]
cell viability (HCI01): 151 ± 52 | cell viability (HCI09): 132 ± 5 | cell viability (HCI11): 110 | cell viability (HCI13): 171 ± 27 | cell viability (HCI16): 125 | cell viability (UCD52): 145 ± 4.4

CCCCOc1ccc(CC(=O)NO)cc1 [Bufexamac]
cell viability (HCI01): 182.8 ± 1.2 | cell viability (HCI09): 140 ± 6.6 | cell viability (HCI11): 173 | cell viability (HCI13): 141 ± 35 | cell viability (UCD52): 148 ± 29 | cell viability (WHIM2): 112 ± 2.7 | cell viability (WHIM30): 102 ± 3.6

O=C(C=CC=Cc1ccc2c(c1)OCO2)N1CCCCC1 [Piperine]
cell viability (HCI01): 158 ± 4 | cell viability (HCI11): 134 | cell viability (HCI16): 131 | cell viability (WHIM2): 117 ± 0.57 | cell viability (WHIM30): 111.83 ± 0.044

Cl.Nc1ccc(N=Nc2ccccc2)c(N)n1 [Phenazopyridine HCl]
cell viability (HCI01): 196 ± 12 | cell viability (HCI11): 136 | cell viability (HCI16): 200 | cell viability (WHIM2): 191 ± 47

CC12CCC(=O)C=C1C1CC1C1C2CCC2(C)C1C1CC1C21CCC(=O)O1 (stereo unspecified) [Drospirenone]
cell viability (HCI03): 150 | cell viability (HCI09): 178 ± 190 | cell viability (HCI13): 84.8 ± 24 | cell viability (WHIM2): 39.5 ± 12

Nc1nc(NC2CC2)c2ncn(C3C=CC(CO)C3)c2n1.O=S(=O)(O)O (stereo unspecified) [Abacavir sulfate]
cell viability (HCI01): 161 ± 13 | cell viability (HCI11): 139 | cell viability (HCI13): 134 ± 16 | cell viability (HCI16): 157 | cell viability (UCD52): 196 ± 5.3 | cell viability (WHIM2): 128 ± 5.2

CC(=O)OCC(=O)C1CCC2C3CCC4=CC(=O)CCC4(C)C3CCC12C (stereo unspecified) [Deoxycorticosterone acetate]
cell viability (HCI03): 132 | cell viability (HCI09): 95.7 ± 46 | cell viability (HCI11): 112 | cell viability (HCI13): 141 ± 23 | cell viability (HCI16): 135 | cell viability (UCD52): 139 ± 19 | cell viability (WHIM2): 140 ± 10 | cell viability (WHIM30): 164 ± 12

Cn1cnc2c(F)c(Nc3ccc(Br)cc3Cl)c(C(=O)NOCCO)cc21 [AZD6244 (Selumetinib)]
cell viability (HCI03): 83.9 | cell viability (HCI09): 82.9 ± 23 | cell viability (HCI11): 112 | cell viability (HCI13): 92.21 ± 0.79 | cell viability (UCD52): 84.4 ± 13 | cell viability (WHIM2): 79.7 ± 8.5
